Source: PubChem BioAssay AID743279 (National Center for Advancing Translational Sciences (NCATS), 2014)
Out of some 360,000 compounds screened, about 17,000 (4.7%) were called active. Not shown: some 5% with an inconclusive outcome. No stated cut-off is given here; in the data, active means activity change below about -50%; inconclusive means mostly about -30% to -49%; inactive means weaker than that. Only a selection was taken, and actives are over-represented in it overall.

assay: qHTS for Inhibitors of Inflammasome Signaling: IL-1-beta AlphaLISA Primary Screen; conditions: THP-1 LPS/ATP IL-1B secretion, 16 h; at 57.5 µM, active compounds read low
Summary of the method: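 THP-1 cells pretreated 1 hr with compounds (up to 57.5 uM final), then stimulated with LPS (250 ng/mL final) plus ATP (1.25 mM final); secreted IL-1B measured by AlphaLISA after 16 hr, decreased signal indicating inhibition.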
On the % scale 0 is the no-effect control and ±100 the full control effect.

Q: For `CC1Oc2ccccc2N(Cc2cccnc2)C1=O` (stereo unspecified), which activity change is on record?
A: -12.7% (inactive)

Q: For `O=C(c1ccccc1)N1CCC(CC2CC(c3ccc(Cl)cc3)=NO2)(C(=O)NCC2CCCCC2)CC1` (stereo unspecified), which activity change is on record?
A: -55.1% (active)

Q: With `CCn1ccnc1CN(C)C(=O)c1cc(COc2ccc(-n3cncn3)cc2)on1` as the compound, how does the activity change read?
A: 21.7% (inactive)

Q: With `COCCCNC(=O)Cc1ccc(-n2c(C)nc3cccnc32)cc1` as the compound, how does the activity change read?
A: 22.7% (inactive)

Q: For `CC1(C(=O)NS(=O)(=O)c2ccccc2)CCN1C(=O)c1ccccc1` (stereo unspecified), which activity change is on record?
A: 21% (inactive)

Q: With `Cc1cccc(N(C)C(=O)c2cc3c(=O)[nH]c4ccc(C)cc4c3s2)c1` as the compound, how does the activity change read?
A: 3.44% (inactive)

Q: With `O=C1NC[C@H](Cc2ccc(O)cc2)N(C[C@@H]2CCCN2C[C@H](Cc2ccccc2)N2C[C@H](Cc3ccccc3)N(CC3CCCCC3)C(=O)C2=O)C1=O` as the compound, how does the activity change read?
A: -15.5% (inactive)

Q: With `O=C1N=C(N2CCc3ccccc3C2)S/C1=C\c1ccc(O)cc1` as the compound, how does the activity change read?
A: -63.2% (active)

Q: With `Cc1cccc(NC(=O)Nc2ccc3c(c2)OCO3)n1` as the compound, how does the activity change read?
A: -14.3% (inactive)

Q: With `NC1=NOC(=O)C1C1CCCCC1` (stereo unspecified) as the compound, how does the activity change read?
A: -14.1% (inactive)

Q: Which activity change does the source give for `Cc1cccc(C)c1NC(=O)N1CC(C)OC(C)C1` (stereo unspecified) here?
A: -6.92% (inactive)

Q: For `CCN(C(=O)c1ccc(Br)cc1)c1ccccc1`, which activity change is on record?
A: -9.85% (inactive)

Q: With `CCOc1ccc2nc(N3CCCN(C(=O)Nc4ccccc4C)CC3)c(C#N)cc2c1` as the compound, how does the activity change read?
A: -14.3% (inactive)

Q: For `COc1cccc(NC(=O)N(C)C[C@@H]2Oc3ncc(Br)cc3C(=O)N([C@@H](C)CO)C[C@H]2C)c1`, which activity change is on record?
A: 2.84% (inactive)

Q: With `CC1CCN(S(=O)(=O)c2ccc3c(c2)n(C)c(=O)n3C)CC1` as the compound, how does the activity change read?
A: -8.4% (inactive)

Q: For `Cc1ccc(S(=O)(=O)N2CC3C(=O)C[C@@H](c4ccccc4Cl)N(S(=O)(=O)c4ccc(C)cc4)C3CC2c2ccccc2)cc1` (stereo partly specified), which activity change is on record?
A: -22% (inactive)

Q: With `CCN(C(=O)CN1C(=O)/C(=C/c2ccc(F)cc2)SC1=S)C1CCS(=O)(=O)C1` (stereo unspecified) as the compound, how does the activity change read?
A: 0% (inactive)

Q: With `COc1ccc(C(=O)N2CCCN(C)CC2)c(OC)c1` as the compound, how does the activity change read?
A: 33.4% (inactive)

Q: With `COc1ccc(NC(=O)C2Cc3c(-c4cccc(NC(C)=O)c4)ccnc3O2)cc1OC` (stereo unspecified) as the compound, how does the activity change read?
A: -14.1% (inactive)

Q: With `Cc1csc(NC(=S)Nc2cccc(Cl)c2)n1` as the compound, how does the activity change read?
A: -99.2% (active)

Q: With `Cc1c(NS(=O)(=O)c2ccc(NC3CCCC3)c([N+](=O)[O-])c2)c(=O)n(-c2ccccc2)n1C` as the compound, how does the activity change read?
A: -9.94% (inactive)

Q: With `O=C(NCc1nnc(SCC(=O)N2CCCCCC2)o1)c1ccc(F)cc1` as the compound, how does the activity change read?
A: 22.8% (inactive)

Q: With `CCCc1[nH]nc2c1C(c1ccc(Br)s1)C(C#N)=C(N)O2` (stereo unspecified) as the compound, how does the activity change read?
A: -99.8% (active)

Q: With `CCc1ccc(/C=C2\SC(N3CCOCC3)=NC2=O)cc1` as the compound, how does the activity change read?
A: -62.4% (active)

Q: With `CCn1c(SCC(=O)NCC2CCCO2)nc2ccccc21` (stereo unspecified) as the compound, how does the activity change read?
A: 31.3% (inactive)

Q: Which activity change does the source give for `Cc1cc(C)cc(NS(=O)(=O)Cc2ccccc2)c1` here?
A: -5.28% (inactive)

Q: With `O=C(Nc1ccc(Sc2ccc(Br)cc2)cc1)c1ccco1` as the compound, how does the activity change read?
A: -22.6% (inactive)

Q: With `CCC(c1nnnn1-c1ccc2c(c1)OCCO2)N1CCN(c2ccc(C(F)(F)F)cn2)CC1` (stereo unspecified) as the compound, how does the activity change read?
A: 25.4% (inactive)

Q: With `CC(=O)c1cccc(NC(=O)COc2ccc(S(=O)(=O)N3CCOCC3)cc2)c1` as the compound, how does the activity change read?
A: -9.57% (inactive)

Q: With `CCCCn1nnnc1C(c1cc2ccccc2o1)N(C)Cc1ccc(Cl)c(Cl)c1` (stereo unspecified) as the compound, how does the activity change read?
A: 1.13% (inactive)

Q: Which activity change does the source give for `Cc1cccc2[nH]c(CN(C)C(=O)C3CCC(=O)N(CCc4ccccc4)C3)nc12` (stereo unspecified) here?
A: 0% (inactive)

Q: With `CC(=O)N(O)CCCCCNC(=O)CCC(=O)N(O)CCCCCNC(=O)CCC(=O)N(O)CCCCCNC(=O)CCC(=O)O` as the compound, how does the activity change read?
A: 21.7% (inactive)

Q: Which activity change does the source give for `CCNC(=O)C1(C)CCCN1C(=O)c1ccc(N(C)C)cc1` (stereo unspecified) here?
A: 15.5% (inactive)

Q: With `COc1ccccc1-n1nnnc1S(=O)(=O)Cc1ccc(Cl)cc1` as the compound, how does the activity change read?
A: -119% (active)

Q: Which activity change does the source give for `Cc1nn(-c2ccccc2)c(-n2cccc2)c1C(=O)O` here?
A: 20.3% (inactive)

Q: Which activity change does the source give for `CCN(CC)S(=O)(=O)c1ccc(N2CCOCC2)c(NC(=O)c2ccc(=O)n(C)n2)c1` here?
A: 8.34% (inactive)

Q: Which activity change does the source give for `Cc1ccc2c(c1)C1CN(C)CCC1N2S(=O)(=O)c1cccc(F)c1` (stereo unspecified) here?
A: -15.5% (inactive)

Q: With `Cc1nn(-c2ccccc2)c(C)c1/C=N/NC(=O)CSc1nc2ccccc2c(=O)n1-c1ccccc1` as the compound, how does the activity change read?
A: 12% (inactive)

Q: For `COc1ccc(C2NC(=O)c3ccccc3N2)cc1` (stereo unspecified), which activity change is on record?
A: -24.2% (inactive)

Q: With `COc1ccc(/C=C2\CCc3ccccc3C2=O)c(OC)c1OC` as the compound, how does the activity change read?
A: -71% (active)

Q: Which activity change does the source give for `O=C(NCCCO)c1cc2c([nH]c3ccccc32)c(-c2ccc(F)cc2)n1` here?
A: -65.7% (active)

Q: For `COc1ccc(-c2cc(C(=O)N(C)Cc3ccc(OC)c(OC)c3OC)c3ccccc3n2)cc1OC`, which activity change is on record?
A: -13.9% (inactive)

Q: For `COc1cccc(NC(=O)C2(C)CCN2Cc2ccccc2Cl)c1` (stereo unspecified), which activity change is on record?
A: -11.6% (inactive)

Q: For `COc1ccc(OC(C)C(=O)Nc2cccnc2)cc1` (stereo unspecified), which activity change is on record?
A: -0.423% (inactive)

Q: For `CN(C(=O)c1cccc(NC(=O)Cc2ccc(NC(=O)C3CCCN(C(=O)C4CCCC4)C3)cc2)c1)C1CCC1` (stereo unspecified), which activity change is on record?
A: -10.6% (inactive)

Q: Which activity change does the source give for `O=C(c1ccc(Oc2ccc(Cl)cc2)c([N+](=O)[O-])c1)N1CCCC1` here?
A: -22.3% (inactive)

Q: Which activity change does the source give for `COc1ccc(-c2oc3ncn(Cc4ccco4)c(=N)c3c2-c2ccc(OC)cc2)cc1` here?
A: -65.2% (active)

Q: With `COc1ccc(/C=C/C(=O)c2cc(Br)ccc(=O)c2O)cc1` as the compound, how does the activity change read?
A: -2.15% (inactive)

Q: Which activity change does the source give for `COC(=O)c1cc(S(=O)(=O)NC2CCN(Cc3ccccc3)CC2)cn1C` here?
A: -1.73% (inactive)

Q: Which activity change does the source give for `O=C(/C=C/c1ccco1)Nc1ccc(Oc2ccccc2)cc1` here?
A: -58.1% (active)

Q: Which activity change does the source give for `Cc1ccc(S(=O)(=O)N(C)C)cc1NC(=O)c1n[nH]c(=O)c2ccccc12` here?
A: -9.1% (inactive)

Q: Which activity change does the source give for `Cc1cc(C)c2c(=O)n3c(nc2c1)C(CC(C)C)NC(=O)c1cc2ccccc2cc1-3` (stereo unspecified) here?
A: 24.5% (inactive)

Q: With `O=[N+]([O-])c1ccccc1/C=C/CN1CCCC(CO)C1` (stereo unspecified) as the compound, how does the activity change read?
A: -11.3% (inactive)

Q: With `Cc1nn(-c2ccccc2)c(Cl)c1/C=C/C(=O)c1ccc(O)cc1` as the compound, how does the activity change read?
A: -94.5% (active)

Q: Which activity change does the source give for `CCc1ccccc1NC(=O)CN1CCN(C(=O)c2cc(C3CC3)nn2-c2ccccc2)CC1` here?
A: -18.2% (inactive)

Q: With `CN(CC(=O)Nc1cccc(F)c1)C(=O)C1=COCCO1` as the compound, how does the activity change read?
A: 2.81% (inactive)
